Assay [1] is described as follows: NCI Yeast Anticancer Drug Screen. Data for the rad50 strain (AID 155).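 Further: 0% = growth of vehicle-only cultures of the same strain.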 The conditions noted are these: S. cerevisiae rad50 strain growth inhibition, active compounds read high. The method, boiled down: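 A DNA repair-deficient yeast mutant serves as the test organism; compound-induced growth inhibition is calculated against vehicle-treated cells.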
Assay [2] can be described thus: NCI Yeast Anticancer Drug Screen. Data for the mec2-1 strain (AID 157). The conditions noted are these: S. cerevisiae mec2-1 strain, active compounds read high. In short, it runs like this: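 Growth inhibition is read against vehicle-treated controls after compound exposure of the mec2-1 yeast strain, which is defective in DNA damage repair or cell cycle control.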
The nature of assay [3]: NCI Yeast Anticancer Drug Screen. Data for the sgs1 mgt1 strain (AID 161).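 Further: 0% = growth of cultures given vehicle only.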 The conditions noted are these: S. cerevisiae sgs1 mgt1 strain, active compounds read high. The method, boiled down: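 Percent growth inhibition was derived by comparing compound-exposed mutant yeast with vehicle-exposed cultures. The strain carries alterations in DNA damage repair.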
The nature of assay [4]: NCI Yeast Anticancer Drug Screen. Data for the cln2 rad14 strain (AID 165).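 Further: 0% = growth equal to vehicle treated cultures.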 As to conditions: S. cerevisiae cln2 rad14 strain, active compounds read high. The method, boiled down: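 Growth inhibition, relative to vehicle-treated controls, is the read-out. The test organism is a yeast strain with defined genetic alterations, cln2 rad14.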
Assay [5] is described as follows: NCI Yeast Anticancer Drug Screen. Data for the bub3 strain (AID 167). The conditions noted are these: S. cerevisiae bub3 mutant strain, active compounds read high. The method, boiled down:
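Inhibition values come from growth of compound-treated mutant yeast normalised to vehicle-treated controls.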

A short description of assay [6]: NCI Yeast Anticancer Drug Screen. Data for the mlh1 rad18 strain (AID 175). The conditions noted are these: S. cerevisiae mlh1 rad18 strain growth inhibition, active compounds read high. The method, boiled down: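 Cells of a genetically altered yeast strain, deficient in DNA damage repair, were treated with compound. Their growth was then compared with that of vehicle-treated cultures to give inhibition.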

The mark [7] stands for this setting: at 5.0 µM (retest, dose inferred, filed as 0.5).
[8] abbreviates: at 50.0 µM (retest, dose inferred, filed as 5.0).

Each structure is given as a SMILES string. About 79,000 compounds went through this panel and 15% of them were active in at least one assay; those are over-represented in the sample as a whole. Unmarked numbers belong to inactive results. Active and inactive are the calls of the source. No stated cut-off is given here; in the data, active means growth inhibition above about 70%; inactive means the rest.

As to `CC(/C=C/c1ccc(Cl)c(Cl)c1)=N\NC(N)=S`, the growth inhibition in assay [1] (setting [7]) was 37%; in assay [1] (setting [8]) it was 69%; in assay [1] (at 50.0 µM) it was 61.2%; in assay [2] (setting [7]), 31%; in assay [2] (setting [8]) it was 73% (active); in assay [2] (at 50.0 µM), 53.5%. Also, the growth inhibition in assay [3] (setting [7]) is 48%; in assay [3] (setting [8]), 76% (active); in assay [3] (at 50.0 µM), 82.9% (active); in assay [4] (setting [7]), 39%; in assay [4] (setting [8]), 41%; in assay [4] (at 50.0 µM), 77.2% (active). In addition, the growth inhibition was 29% in assay [5] (setting [7]); 82% (active) in assay [5] (setting [8]); 64.4% in assay [5] (at 50.0 µM); 61% in assay [6] (setting [7]); 81% (active) in assay [6] (setting [8]); 80% (active) in assay [6] (at 50.0 µM).
In the case of `CC1=CC(=N/O)/C=CC/1=C(\C#N)c1ccccc1`, the growth inhibition is -14% in assay [1] (setting [7]); 99% (active) in assay [1] (setting [8]); 99.2% (active) in assay [1] (at 50.0 µM); -11% in assay [2] (setting [7]); 99% (active) in assay [2] (setting [8]); 99.4% (active) in assay [2] (at 50.0 µM). Besides, the growth inhibition in assay [3] (setting [7]) was -6%; in assay [3] (setting [8]) it was 99% (active); in assay [3] (at 50.0 µM), 99.4% (active); in assay [4] (setting [7]) it was -47%; in assay [4] (setting [8]), 99% (active); in assay [4] (at 50.0 µM), 99.3% (active). Further, the growth inhibition in assay [5] (setting [7]) is -17%; in assay [5] (setting [8]), 99% (active); in assay [5] (at 50.0 µM) it was 99.4% (active); in assay [6] (setting [7]), -20%; in assay [6] (setting [8]), 100% (active); in assay [6] (at 50.0 µM) it was 98.7% (active).
As to `CCC=Nc1c(O)cc(-c2ccccc2)n(C)c1=O`, the growth inhibition in assay [1] (setting [7]) is 36%; in assay [1] (setting [8]), 71% (active); in assay [1] (at 50.0 µM), 73.2% (active); in assay [2] (setting [7]), 35%; in assay [2] (setting [8]), 75% (active); in assay [2] (at 50.0 µM), 11.9%. Moreover, the growth inhibition in assay [3] (setting [7]) was 40%; in assay [3] (setting [8]), 92% (active); in assay [3] (at 50.0 µM), 70.8% (active); in assay [4] (setting [7]) it was 35%; in assay [4] (setting [8]), 45%; in assay [4] (at 50.0 µM), 16.3%. Moreover, the growth inhibition is 35% in assay [5] (setting [7]); 93% (active) in assay [5] (setting [8]); 70% (active) in assay [5] (at 50.0 µM); 47% in assay [6] (setting [7]); 94% (active) in assay [6] (setting [8]); 60.5% in assay [6] (at 50.0 µM).
Regarding `CCCC(=O)Oc1ccc([N+](=O)[O-])cc1`, the growth inhibition was 4% in assay [1] (setting [7]); 23% in assay [1] (setting [8]); 28.4% in assay [1] (at 50.0 µM); 2% in assay [2] (setting [7]); 13% in assay [2] (setting [8]); 29% in assay [2] (at 50.0 µM). In addition, the growth inhibition was -1% in assay [3] (setting [7]); 8% in assay [3] (setting [8]); 11.1% in assay [3] (at 50.0 µM); 2% in assay [4] (setting [7]); 6% in assay [4] (setting [8]); 34.9% in assay [4] (at 50.0 µM). Also, the growth inhibition in assay [5] (setting [7]) is 4%; in assay [5] (setting [8]), 12%; in assay [5] (at 50.0 µM), 4.5%; in assay [6] (setting [7]) it was 4%; in assay [6] (setting [8]), 13%; in assay [6] (at 50.0 µM), 13.1%.
With `CN1C=Cc2ccccc2C1C(C1c2ccccc2C=CN1C)[N+](=O)[O-]` (stereo not given), the growth inhibition in assay [1] (setting [7]) is 0%; in assay [1] (setting [8]) it was 5%; in assay [1] (at 50.0 µM) it was -5.6%; in assay [2] (setting [7]), 8%; in assay [2] (setting [8]) it was 12%; in assay [2] (at 50.0 µM), -9.95%. Moreover, the growth inhibition in assay [3] (setting [7]) was -2%; in assay [3] (setting [8]) it was 56%; in assay [3] (at 50.0 µM), 49%; in assay [4] (setting [7]), 2%; in assay [4] (setting [8]) it was 7%; in assay [4] (at 50.0 µM), 2.65%. In addition, the growth inhibition in assay [5] (setting [7]) is -4%; in assay [5] (setting [8]), 14%; in assay [5] (at 50.0 µM), 15.8%; in assay [6] (setting [7]), -11%; in assay [6] (setting [8]) it was 1%; in assay [6] (at 50.0 µM), -13.5%.
Consider `CC(=O)OC1OC2C(NC(=O)OC(C)(C)C)C1CC2(OCc1ccccc1)OCc1ccccc1` (stereo not given), for which the growth inhibition in assay [1] (setting [7]) is 35%; in assay [1] (setting [8]) it was 35%; in assay [1] (at 50.0 µM), 23.6%; in assay [2] (setting [7]), 25%; in assay [2] (setting [8]), 25%; in assay [2] (at 50.0 µM) it was -24.4%. The growth inhibition is 29% in assay [3] (setting [7]); 29% in assay [3] (setting [8]); -3.2% in assay [3] (at 50.0 µM); 8% in assay [4] (setting [7]); 8% in assay [4] (setting [8]); 9.6% in assay [4] (at 50.0 µM). For the same compound, the growth inhibition is 18% in assay [5] (setting [7]); 18% in assay [5] (setting [8]); -12.8% in assay [5] (at 50.0 µM); 28% in assay [6] (setting [7]); 28% in assay [6] (setting [8]); 9% in assay [6] (at 50.0 µM).
With `O=C(Nc1cc(Cl)ccc1Oc1cc(Cl)c(Cl)cc1S(=O)(=O)O)Nc1cc(Cl)ccc1Oc1cc(Cl)c(Cl)cc1S(=O)(=O)O`, the growth inhibition in assay [1] (setting [7]) was -10%; in assay [1] (setting [8]), 81% (active); in assay [1] (at 50.0 µM), 85% (active); in assay [2] (setting [7]), -3%; in assay [2] (setting [8]), 73% (active); in assay [2] (at 50.0 µM), 87.4% (active). Moreover, the growth inhibition was -13% in assay [3] (setting [7]); 79% (active) in assay [3] (setting [8]); 84.1% (active) in assay [3] (at 50.0 µM); 23% in assay [4] (setting [7]); 56% in assay [4] (setting [8]); 76% (active) in assay [4] (at 50.0 µM). The growth inhibition was 14% in assay [5] (setting [7]); 78% (active) in assay [5] (setting [8]); 86% (active) in assay [5] (at 50.0 µM); -4% in assay [6] (setting [7]); 91% (active) in assay [6] (setting [8]); 85.3% (active) in assay [6] (at 50.0 µM).
As to `CCCCCCC(OCCC)OCCC`, the growth inhibition in assay [1] (setting [7]) is -4%; in assay [1] (setting [8]), -3%; in assay [1] (at 50.0 µM) it was 35.8%; in assay [2] (setting [7]) it was -28%; in assay [2] (setting [8]) it was -1%; in assay [2] (at 50.0 µM), -15.6%. Moreover, the growth inhibition in assay [3] (setting [7]) was -3%; in assay [3] (setting [8]) it was -1%; in assay [3] (at 50.0 µM), 5%; in assay [4] (setting [7]), -2%; in assay [4] (setting [8]), 1%; in assay [4] (at 50.0 µM) it was 74% (active). Also, the growth inhibition was -10% in assay [5] (setting [7]); -6% in assay [5] (setting [8]); -0.5% in assay [5] (at 50.0 µM); -2% in assay [6] (setting [7]); -1% in assay [6] (setting [8]); 38.4% in assay [6] (at 50.0 µM).
As for `COc1ccc(C(=O)C(CN2CCOCC2)CN2CCOCC2)cc1`, the growth inhibition in assay [1] (setting [7]) was 11%; in assay [1] (setting [8]) it was -10%; in assay [1] (at 50.0 µM) it was 96.2% (active); in assay [2] (setting [7]), 20%; in assay [2] (setting [8]) it was -6%; in assay [2] (at 50.0 µM) it was 97.2% (active). Moreover, the growth inhibition in assay [3] (setting [7]) is 23%; in assay [3] (setting [8]), -6%; in assay [3] (at 50.0 µM), 97.7% (active); in assay [4] (setting [7]), 11%; in assay [4] (setting [8]) it was -11%; in assay [4] (at 50.0 µM) it was 92.3% (active). Moreover, the growth inhibition was 10% in assay [5] (setting [7]); -5% in assay [5] (setting [8]); 95.7% (active) in assay [5] (at 50.0 µM); 18% in assay [6] (setting [7]); -2% in assay [6] (setting [8]); 97.2% (active) in assay [6] (at 50.0 µM).
`CC1(C)CCC[C@@]2(C)C1CC[C@@]1(CO1)[C@@H]2/C=C\C(C=O)CC=O` (stereo not given in full): the growth inhibition was 60% in assay [1] (setting [7]); 99% (active) in assay [1] (setting [8]); 92.9% (active) in assay [1] (at 50.0 µM); 36% in assay [2] (setting [7]); 100% (active) in assay [2] (setting [8]); 94.2% (active) in assay [2] (at 50.0 µM). For the same compound, the growth inhibition was 59% in assay [3] (setting [7]); 100% (active) in assay [3] (setting [8]); 94.5% (active) in assay [3] (at 50.0 µM); 70% (active) in assay [4] (setting [7]); 100% (active) in assay [4] (setting [8]); 92.7% (active) in assay [4] (at 50.0 µM). Further, the growth inhibition in assay [5] (setting [7]) is 79% (active); in assay [5] (setting [8]), 100% (active); in assay [5] (at 50.0 µM) it was 93.3% (active); in assay [6] (setting [7]), 87% (active); in assay [6] (setting [8]), 99% (active); in assay [6] (at 50.0 µM) it was -27.4%.

These data come from PubChem BioAssay (NCI).
